# Screening data: PubChem BioAssay, Sanford-Burnham Center for Chemical Genomics
# TWEAK-Fn14 inh – inhibitors of TWEAK-Fn14 signaling, primary screen, luciferase reporter cells, uHTS; 360,000 tested, 2% active; TWEAK-stimulated Fn14 reporter cells, luciferase luminescence, 8 h; inhibition, % at 10 µM; in the data active = inhibition above about 50%
# Peg3 prom inh – Peg3 promoter-driven luciferase inhibitors, primary screen, cell-based, HeLa, luciferase luminescence; HeLa PEG-Prom luciferase reporter, overnight; inhibition, % at 20 µM; 360,000 tested, 1.7% active; AID 588405, 2011;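 active = inhibition of at least 50% at 20 µM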
# CF NFkB block – inhibitors of PAF-induced NF-kB signaling, primary screen, cell-based, GFP fluorescence, uHTS | KKLEB NF-kB-GFP reporter, GFP fluorescence overnight | inhibition, % at 5 µM | 360,000 tested, 0.86% active | AID 588850, 2011;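 active = at least 50% inhibition at 5 µM, scaled per plate between neutral and stimulator controls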;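 note: PAF is a Pseudomonas aeruginosa culture filtrate used as stimulus; plate controls were PAF-stimulated DMSO wells for no effect and unstimulated DMSO wells for full effect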
# KKLEB tox – cytotoxicity in KKLEB CF airway cells, primary screen, cytotoxicity control for CF NF-kB inhibitor project, cell-based, uHTS, fluorescence assay plates. KKLEB CF airway cells viability, ATPlite luminescence, overnight; stronger effect = lower value; cells stimulated with P. aeruginosa culture filtrate. activity change (cytotoxicity), % at 5 µM. 360,000 tested, 0.36% active;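 active = corrected activity change at or below -50% at 5 µM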
# TROY NFkB inh – inhibitors of TROY-driven NF-kB signaling, primary screen, Q293 LMP1-TROYcd cells, NF-kB luciferase, uHTS; 360,000 tested, 0.98% active; Q293 LMP1-TROYcd NF-kB luciferase reporter, 4 h; AID 1347056, 2019; inhibition, % at 10 µM;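 active = compounds whose plate-normalised and pattern-corrected inhibition of the luciferase reporter signal at the single screening dose is 50% or more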
# HIF-2a block – HIF-2a reporter inhibitors, primary screen, luminescence, 786-0 RCC cells. 786-0 RCC cells HIF-2a reporter, luciferase luminescence, overnight. inhibition, % at 18.8 µM. 360,000 tested, 0.72% active. AID 624352, 2012;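 active = inhibition of the luminescence signal of 40% or more relative to plate controls, in a single-dose primary screen at 18.75 µM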
# CF NFkB conf – inhibitors of PAF-induced NF-kB signaling, retest, confirmation, cell-based, GFP fluorescence, single concentration; KKLEB CF airway cells, overnight; inhibition, % at 5 µM; shares compounds with CF NFkB block; 1,300 tested, 64% active; in the data active = inhibition above about 40%;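 note: stimulus PAF is a Pseudomonas aeruginosa filtrate and not platelet activating factor; plate controls were DMSO wells with stimulus for no effect and unstimulated DMSO wells for full effect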
# Mdm2-MdmX confirm – retested Mdm2-MdmX interaction blockers, confirmation, cell-based, luminescence, single concentration, set 2; shares compounds with HIF-2a block; SaOS-2 split-luciferase Mdm2/MdmX complementation; inhibition, % at 8 µM; 740 tested, 99% active; AID 504601, 2011;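 active = mean inhibition of the luminescence signal across two replicates at or above 26 percent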
# Target sequence (O15151 whole entry, looked up): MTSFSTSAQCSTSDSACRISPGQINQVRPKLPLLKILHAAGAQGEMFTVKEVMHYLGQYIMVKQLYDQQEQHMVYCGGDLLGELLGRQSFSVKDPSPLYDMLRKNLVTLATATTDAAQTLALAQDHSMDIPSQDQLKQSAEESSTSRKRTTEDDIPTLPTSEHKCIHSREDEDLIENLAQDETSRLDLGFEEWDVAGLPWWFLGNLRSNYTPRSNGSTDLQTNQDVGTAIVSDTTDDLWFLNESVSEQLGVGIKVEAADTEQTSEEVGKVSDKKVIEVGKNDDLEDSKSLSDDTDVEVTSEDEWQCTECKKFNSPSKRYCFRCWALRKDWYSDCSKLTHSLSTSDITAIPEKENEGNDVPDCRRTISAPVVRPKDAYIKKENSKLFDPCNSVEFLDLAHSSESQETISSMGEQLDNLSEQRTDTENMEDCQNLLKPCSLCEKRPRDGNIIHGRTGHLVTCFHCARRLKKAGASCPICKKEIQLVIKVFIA
# Target sequence (Q00987 whole entry, looked up): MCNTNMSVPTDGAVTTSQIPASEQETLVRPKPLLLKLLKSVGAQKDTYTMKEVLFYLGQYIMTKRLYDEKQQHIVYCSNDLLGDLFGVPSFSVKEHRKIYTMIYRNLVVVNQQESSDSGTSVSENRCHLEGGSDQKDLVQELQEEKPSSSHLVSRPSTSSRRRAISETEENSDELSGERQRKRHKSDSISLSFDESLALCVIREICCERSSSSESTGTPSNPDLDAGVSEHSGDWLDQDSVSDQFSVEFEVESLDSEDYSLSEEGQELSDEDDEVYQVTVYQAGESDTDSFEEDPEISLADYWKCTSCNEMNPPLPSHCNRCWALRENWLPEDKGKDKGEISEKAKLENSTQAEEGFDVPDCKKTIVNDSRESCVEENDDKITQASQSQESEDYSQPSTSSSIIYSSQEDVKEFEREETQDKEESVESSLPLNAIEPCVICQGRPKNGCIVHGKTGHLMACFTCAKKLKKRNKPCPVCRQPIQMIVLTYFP
# HIF-2a inh conf – HIF-2a reporter inhibitor retest, confirmation, luminescence, 786-0 RCC cells | 1,800 tested, 56% active | shares compounds with HIF-2a block | HIF-2a luciferase reporter luminescence, overnight | inhibition, % at 18.8 µM;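 active = mean inhibition across four replicates of at least 40 percent at the single tested concentration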
# HIF-1a cs – HIF-1a luciferase reporter signal reduction – MiaPaCa-2 cells, single concentration, counter-screen for HIF-2a inhibitor project, confirmation. shares compounds with HIF-2a block. MiaPaCa-2 HIF-1a luciferase reporter, desferoxamine, overnight. inhibition, % at 18.8 µM. 1,800 tested, 72% active;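 active = mean inhibition of the reporter signal across four replicates at the single tested dose of 50% or more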
# The depositor's hits bear a star; x = not tested or not shown; ! = a repeat was not active. Rows were chosen to be rich in hits. Some 3.9% of all compounds tested hit in one or more screens of this group.
SMILES,TWEAK-Fn14 inh,Peg3 prom inh,CF NFkB block,KKLEB tox,TROY NFkB inh,HIF-2a block,Mdm2-MdmX confirm,HIF-2a inh conf,HIF-1a cs,others
CCOC(=O)[C@]12Cc3cc(OC)ccc3[C@H]1N(C1CCCCC1)C(=O)c1cc(OC)ccc12,11.4,x,x,x,54.7*,87.6*,x,89.2*,105.2*,
CC(C)[C@H]1C(=O)O[C@H](C(C)C)C(=O)N(C)[C@@H](C(C)C)C(=O)O[C@H](C(C)C)C(=O)N(C)[C@@H](C(C)C)C(=O)O[C@H](C(C)C)C(=O)N1C,55.9*,33.1,33.4,1.1,56.2*,-62.8,93.7*,x,x,
CC1=CC2OC3CC4OC(=O)C=CC=CC(=O)OCCC(C)C(O)C(=O)OCC2(CC1)C4(C)C31CO1 (stereo not drawn),101.4*,97.0*,89.5*,-19.5,85.0*,75.5*,x,71.2*,103.2*,
CC(C)CNC(=O)c1c(N)n(Cc2ccco2)c2nc3ccccc3nc12,37.8,18.2,10.4,-17.7,16.4,-15.1,x,x,x,
CSCCC(c1nnnn1-c1c(C)cccc1C)N1CCC(n2c(=O)[nH]c3ccccc32)CC1 (stereo not drawn),38.2,18.0,37.4,-26.5,35.5,-4.9,x,x,x,
C=C1C(=O)O[C@@H]2C[C@@H](C)[C@@H]3C=CC(=O)[C@@]3(C)[C@@H](O)[C@H]12,104.2*,92.2*,88.5*,-60.5*,32.2,96.7*,100.2*,x,x,
O=C(c1ccc2c(c1)OCO2)C1CCCN(CC2CCCCC2)C1 (stereo not drawn),9.1,18.1,2.1,4.9,-11.2,16.2,x,x,x,
O=c1[nH]c2ccccc2n1C1CCN(C(CCc2ccccc2)c2nnnn2Cc2ccccc2)CC1 (stereo not drawn),93.9*,97.4*,83.5*,-82.1*,71.2*,66.6*,x,-20.3,105.3*,
CNc1ccc2oc(C[C@H]3O[C@@]4(CC[C@H]3C)O[C@H]([C@H](C)C(=O)c3ccc[nH]3)[C@H](C)C[C@H]4C)nc2c1C(=O)O,103.6*,91.4*,36.2,-55.4*,53.4*,86.8*,102.5*,x,x,
CC12CCC3C(CCC4(O)CC(O)CCC34C=NO)C1(O)CCC2C1=COC(=O)C1 (stereo not drawn),75.6*,97.1*,84.8*,-48.0,35.0,73.8*,x,24.8,102.4*,
NC(N)=N/N=C/c1cn(-c2ccccc2)nc1-c1cccs1,12.8,105.7*,9.8,-23.6,-34.9,-33.6,103.5*,x,x,
Cc1ccc(S(=O)(=O)NP(=O)(Oc2ccccc2)Oc2ccccc2)cc1,-3.5,4.0,7.3,-1.5,-3.7,-1.8,x,x,x,
COc1cc(/C=C(/C)[N+](=O)[O-])ccc1OCc1ccccc1Cl,72.5*,104.8*,85.4*,-66.1*,56.5*,94.4*,103.0*,x,x,
CC(=O)c1c(C)n(C2CCCCC2)c2ccc(O)cc12,85.6*,19.8,96.4*,-14.5,52.6*,20.0,84.6*,x,x,CF NFkB conf=100.0*
CNC(C)Cc1ccccc1Sc1ccc(O)cc1 (stereo not drawn),-6.2,8.9,-1.2,-2.0,18.4,50.1*,x,-0.2,48.9,
OCCOCCO,7.7,-8.6,7.3,10.7,1.9,9.6,x,x,x,
CCCCCCCSc1cc(OC)c(CCNC)cc1OC,13.5,112.1*,29.0,-21.6,-22.0,43.9*,x,8.5,106.1*,
O=c1c2ccccc2nc(Cc2ccccc2)n1-c1ccc(O)cc1,-2.9,5.8,24.8,-11.8,-3.5,6.5,x,x,x,
O=C(CNC1CCCCC1)N1CCC2(CC1)OCCO2,6.1,6.8,10.8,-2.6,2.5,3.9,x,x,x,
O=Cc1cn(Cc2cccc([N+](=O)[O-])c2)c2ccccc12,27.9,101.3*,38.1,-39.8,68.3*,45.7*,x,63.0*,-8.4,
O=[N+]([O-])c1cccc(NP(=O)(Oc2ccccc2)Oc2ccccc2)c1,10.9,42.6,-6.7,4.1,2.5,42.0*,x,42.8*,47.0,
CC[C@@]1(O)C(=O)OCc2c1cc1n(c2=O)Cc2cc3c(NC(=O)CN)cccc3nc2-1,-8.8,-2.0,-5.4,-33.7,18.6,20.6,97.2*,x,x,
CN1C(=O)C(=Cc2ccccc2OS(=O)(=O)c2ccccc2)C(=O)N(C)C1=O,9.3,21.4,21.5,-11.6,-3.7,-7.1,x,x,x,
C=C(C)CSc1nnc([C@@H](N)Cc2c[nH]c3ccccc23)o1,-2.5,4.6,-3.9,-0.4,-12.2,2.9,x,x,x,
CC[C@H](C)[C@@H]1NC(=O)CNC(=O)c2csc(n2)[C@H](C(C)(C)O)OC(=O)C(C)(C)[C@H](CCCC(C)(Cl)Cl)OC(=O)c2csc1n2,-24.9,65.1*,83.1*,-90.7*,45.9,42.2*,x,44.1*,88.4*,
SMILES,TWEAK-Fn14 inh,Peg3 prom inh,CF NFkB block,KKLEB tox,TROY NFkB inh,HIF-2a block,Mdm2-MdmX confirm,HIF-2a inh conf,HIF-1a cs,others
CCCCNC(=O)c1c(N)n(CCCOC)c2nc3ccccc3nc12,3.7,13.5,-12.6,0.5,25.8,15.1,x,x,x,
O=[N+]([O-])c1ccc(OP(=O)(O)Oc2ccc([N+](=O)[O-])cc2)cc1,9.7,3.3,-14.3,-0.5,5.7,-2.3,x,x,x,
O=C1/C(=C/c2ccccc2)C[C@@]2(O)[C@H]3Cc4ccc(O)c5c4[C@@]2(CCN3CC2CC2)C1O5 (stereo partly drawn),91.4*,100.1*,76.0*,0.1,63.7*,95.5*,103.0*,x,x,
CC12CC(O)C3C(CCC4=CC(=O)CCC43C)C1CCC2=O (stereo not drawn),-26.5,-6.3,12.8,9.3,1.2,6.3,x,x,x,
CCCCN=C[C@]12CCC(O)CC1(O)CCC1[C@@H]2CC[C@]2(C)[C@H](C3C=CC(=O)O3)CCC12O (stereo partly drawn),76.3*,106.9*,99.4*,-72.0*,35.0,55.4*,82.2*,20.7,104.5*,
COC(=O)C1=C(c2cc3ccccc3s2)C[C@@H]2CC[C@H]1N2C(=O)NCCCOC(C)C,-6.0,-16.5,18.8,3.2,-6.8,-9.9,x,x,x,
COC(=O)C1=C(C(=O)OC)C2OC1c1cc3ccccc3cc12,12.9,95.0*,42.1,-17.7,-10.8,85.6*,x,83.8*,59.2*,
